From PubChem BioAssay (EPA / NIEHS)
“And” between values parts separate entries of the source, which are not always exact repeats. Equal values may be shown once. The source made the active and inactive calls. How the source made its calls: active means hit-call score of the fitted dose curve at least 0.9, where 1 is the maximum; inactive means score below 0.9.

Read-out: Matrix Metallopeptidase 1 (MMP1), MMP1 (gene 4312)
Experiment: BSK_BE3C_MMP1: BioMAP Diversity Plus: BE3C Assay for Matrix Metallopeptidase 1 (MMP1) Biomarker Activity (AID 2283024)
Details: primary human bronchial epithelial cells; actives raise or lower the signal
Summary of the method: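 Primary human bronchial epithelial cells were dosed with test chemicals, and MMP1 levels were measured by ELISA 24 h later. Data were fitted bidirectionally against DMSO as the negative control and activity baseline.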

Structure (SMILES) | outcome | AC50
Nc1ccc(N)c([N+](=O)[O-])c1 | inactive | 
C=C(C)C(=O)OCCC(F)(F)C(F)(F)C(F)(F)C(F)(F)C(F)(F)C(F)(F)C(F)(F)C(F)(F)F | inactive | 
O=S1(=O)CC(Cl)(Cl)C(Cl)(Cl)C1 |  | 2.15 µM (active)
C=C(F)C(=O)OC(C(F)(F)F)C(F)(F)F | inactive | 
CC(C)CCCC(C)(C)O | inactive | 
CC(C)Cc1ccc(C(C)C(=O)O)cc1 (centres undefined) | inactive | 
O=C(O)C(F)(F)OC(F)(F)C(F)(F)OC(F)(F)C(F)(F)C(F)(F)C(F)(F)F |  | 19.9 µM (active) and 21.3 µM (active)
CCCCOCCOCCO | inactive | 

Read-out: Pselectin, SELP (gene 6403)
Experiment: BSK_4H_Pselectin: BioMAP Diversity Plus: 4H Assay for Pselectin Biomarker Activity (AID 2283026)
Details: primary human endothelial cells (HUVEC); actives raise or lower the signal
Summary of the method: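 Primary human umbilical vein endothelial cells were exposed to test chemical for 24 h, then cell-surface P-selectin was quantified by ELISA. Activity was fitted bidirectionally against DMSO as negative control and baseline.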

Structure (SMILES) | outcome | AC50
Nc1ccc(N)c([N+](=O)[O-])c1 | inactive | 
C=C(C)C(=O)OCCC(F)(F)C(F)(F)C(F)(F)C(F)(F)C(F)(F)C(F)(F)C(F)(F)C(F)(F)F | inactive | 
O=S1(=O)CC(Cl)(Cl)C(Cl)(Cl)C1 |  | 194 nM (active)
C=C(F)C(=O)OC(C(F)(F)F)C(F)(F)F | inactive | 
CC(C)CCCC(C)(C)O | inactive | 
CC(C)Cc1ccc(C(C)C(=O)O)cc1 (centres undefined) | inactive | 
O=C(O)C(F)(F)OC(F)(F)C(F)(F)OC(F)(F)C(F)(F)C(F)(F)C(F)(F)F | inactive | 
CCCCOCCOCCO | inactive | 

Read-out: not listed separately
Experiment: BSK_4H_SRB: Viability Assessment in the BioMAP Diversity Plus: 4H Assay (AID 2283027);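 further: cells exposed to compound for 24 h before staining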;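 on AC50: curves fitted both ways versus DMSO so AC50 may be loss or gain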
Details: primary human endothelial cells (HUVEC)
Summary of the method: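 Human umbilical vein endothelial cells were dosed with chemical and, after 24 h, fixed with 10% TCA, stained with 0.1% sulforhodamine B, and read at 560 nm to give total protein as a cytotoxicity measure. Bidirectional fitting relative to DMSO control.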

Structure (SMILES) | outcome | AC50
Nc1ccc(N)c([N+](=O)[O-])c1 | inactive | 
C=C(C)C(=O)OCCC(F)(F)C(F)(F)C(F)(F)C(F)(F)C(F)(F)C(F)(F)C(F)(F)C(F)(F)F | inactive | 
O=S1(=O)CC(Cl)(Cl)C(Cl)(Cl)C1 |  | 992 nM (active)
C=C(F)C(=O)OC(C(F)(F)F)C(F)(F)F | inactive | 
CC(C)CCCC(C)(C)O | inactive | 
CC(C)Cc1ccc(C(C)C(=O)O)cc1 (centres undefined) | inactive | 
O=C(O)C(F)(F)OC(F)(F)C(F)(F)OC(F)(F)C(F)(F)C(F)(F)C(F)(F)F | inactive | 
CCCCOCCOCCO | inactive | 

Read-out: not listed separately
Experiment: BSK_BE3C_SRB: Viability Assessment in the BioMAP Diversity Plus: BE3C Assay (AID 2283028);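 on AC50: fitted both ways so AC50 may mark signal gain or loss versus DMSO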
Details: primary human bronchial epithelial cells
Summary of the method: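 Cytotoxicity read-out: SRB (0.1%) staining of TCA-fixed (10%) human lung bronchial epithelial cells, absorbance 560 nm, 24 h post-dosing. Curves fitted both directions relative to DMSO.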

Structure (SMILES) | outcome | AC50
Nc1ccc(N)c([N+](=O)[O-])c1 | inactive | 
C=C(C)C(=O)OCCC(F)(F)C(F)(F)C(F)(F)C(F)(F)C(F)(F)C(F)(F)C(F)(F)C(F)(F)F | inactive | 
O=S1(=O)CC(Cl)(Cl)C(Cl)(Cl)C1 |  | 1.18 µM (active)
C=C(F)C(=O)OC(C(F)(F)F)C(F)(F)F | inactive | 
CC(C)CCCC(C)(C)O | inactive | 
CC(C)Cc1ccc(C(C)C(=O)O)cc1 (centres undefined) | inactive | 
O=C(O)C(F)(F)OC(F)(F)C(F)(F)OC(F)(F)C(F)(F)C(F)(F)C(F)(F)F | inactive | 
CCCCOCCOCCO | inactive | 

Read-out: Thrombomodulin, THBD (gene 7056)
Experiment: BSK_3C_Thrombomodulin: BioMAP Diversity Plus: 3C Assay for Thrombomodulin Biomarker Activity (AID 2283029)
Details: primary human endothelial cells (HUVEC); actives raise or lower the signal
Summary of the method: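 Primary human umbilical vein endothelial cells (3C system) were exposed to chemical for 24 h, then thrombomodulin levels were measured by ELISA. Activity was fitted bidirectionally against the DMSO negative control as baseline.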

Structure (SMILES) | outcome
Nc1ccc(N)c([N+](=O)[O-])c1 | inactive
C=C(C)C(=O)OCCC(F)(F)C(F)(F)C(F)(F)C(F)(F)C(F)(F)C(F)(F)C(F)(F)C(F)(F)F | inactive
O=S1(=O)CC(Cl)(Cl)C(Cl)(Cl)C1 | inactive
C=C(F)C(=O)OC(C(F)(F)F)C(F)(F)F | inactive
CC(C)CCCC(C)(C)O | inactive
CC(C)Cc1ccc(C(C)C(=O)O)cc1 (centres undefined) | inactive
O=C(O)C(F)(F)OC(F)(F)C(F)(F)OC(F)(F)C(F)(F)C(F)(F)C(F)(F)F | inactive
CCCCOCCOCCO | inactive

Read-out: Urokinase-type plasminogen activator receptor (uPAR), PLAUR (gene 5329)
Experiment: BSK_4H_uPAR: BioMAP Diversity Plus: 4H Assay for Urokinase-type plasminogen activator receptor (uPAR) Biomarker Activity (AID 2283030)
Details: primary human endothelial cells (HUVEC); actives raise or lower the signal
Summary of the method: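 uPAR level read by ELISA on HUVEC cultures (BioMAP 4H) 24 h post-dosing, analyzed for gain or loss relative to DMSO. Parallel SRB staining assessed overt cytotoxicity.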

Structure (SMILES) | outcome | AC50
Nc1ccc(N)c([N+](=O)[O-])c1 | inactive | 
C=C(C)C(=O)OCCC(F)(F)C(F)(F)C(F)(F)C(F)(F)C(F)(F)C(F)(F)C(F)(F)C(F)(F)F | inactive | 
O=S1(=O)CC(Cl)(Cl)C(Cl)(Cl)C1 |  | 921 nM (active)
C=C(F)C(=O)OC(C(F)(F)F)C(F)(F)F | inactive | 
CC(C)CCCC(C)(C)O | inactive | 
CC(C)Cc1ccc(C(C)C(=O)O)cc1 (centres undefined) | inactive | 
O=C(O)C(F)(F)OC(F)(F)C(F)(F)OC(F)(F)C(F)(F)C(F)(F)C(F)(F)F | inactive | 
CCCCOCCOCCO | inactive | 

Read-out: Vascular endothelial growth factor receptor 2 (Homo sapiens) (UniProt P35968)
Experiment: BSK_4H_VEGFRII: BioMAP Diversity Plus: 4H Assay for Vascular endothelial growth factor receptor 2 (VEGFR2) Biomarker Activity (AID 2283031)
Details: primary human endothelial cells (HUVEC); actives raise or lower the signal
Summary of the method: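 Measured by ELISA after 24 h of compound treatment: VEGFR2 on primary human umbilical vein endothelial cells, fitted in both directions relative to DMSO. Parallel cultures received SRB staining (560 nm) for overt cytotoxicity.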

Structure (SMILES) | outcome
Nc1ccc(N)c([N+](=O)[O-])c1 | inactive
C=C(C)C(=O)OCCC(F)(F)C(F)(F)C(F)(F)C(F)(F)C(F)(F)C(F)(F)C(F)(F)C(F)(F)F | inactive
O=S1(=O)CC(Cl)(Cl)C(Cl)(Cl)C1 | inactive
C=C(F)C(=O)OC(C(F)(F)F)C(F)(F)F | inactive
CC(C)CCCC(C)(C)O | inactive
CC(C)Cc1ccc(C(C)C(=O)O)cc1 (centres undefined) | inactive
O=C(O)C(F)(F)OC(F)(F)C(F)(F)OC(F)(F)C(F)(F)C(F)(F)C(F)(F)F | inactive
CCCCOCCOCCO | inactive

Read-out: Human Leukocyte Antigen - DR isotype (HLADR), HLA-DRA (gene 3122)
Experiment: BSK_BE3C_HLADR: BioMAP Diversity Plus: BE3C Assay for Human Leukocyte Antigen - DR isotype (HLADR) Biomarker Activity (AID 2283032)
Details: primary human bronchial epithelial cells; actives raise or lower the signal
Summary of the method: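 Human primary bronchial epithelial cells in the BE3C system were exposed to chemicals for 24 h, after which HLA-DR levels were quantified by ELISA. Activity was fitted bidirectionally, gain or loss of signal, against DMSO as negative control and baseline.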

Structure (SMILES) | outcome | AC50
Nc1ccc(N)c([N+](=O)[O-])c1 | inactive | 
C=C(C)C(=O)OCCC(F)(F)C(F)(F)C(F)(F)C(F)(F)C(F)(F)C(F)(F)C(F)(F)C(F)(F)F | inactive | 
O=S1(=O)CC(Cl)(Cl)C(Cl)(Cl)C1 |  | 960 nM (active)
C=C(F)C(=O)OC(C(F)(F)F)C(F)(F)F | inactive | 
CC(C)CCCC(C)(C)O | inactive | 
CC(C)Cc1ccc(C(C)C(=O)O)cc1 (centres undefined) | inactive | 
O=C(O)C(F)(F)OC(F)(F)C(F)(F)OC(F)(F)C(F)(F)C(F)(F)C(F)(F)F |  | 21.2 µM (active) and 13.3 µM (active)
CCCCOCCOCCO | inactive | 
